Compounds without any hit were thinned out: in the full panel of roughly 83,000, 20% have a hit.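 The endpoint reported here, percent growth, reads 100 for growth as untreated, 0 for no net growth and -100 for all cells dead.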 Values without a mark were called inactive. Activity calls are given as the source filed them. The calls were made as follows: active = growth percent below 10; inactive = the rest.

Some test systems named below: BT-549 breast; MDA-MB-435 melanoma; SW-620 colon; MCF7 breast; HCT-116 colon; HCC-2998 colon; KM12 colon.
What all share (assay): NCI-60 one-dose screen, 48 h (100 = growth as untreated, 0 = no growth, -100 = all killed)
Common to all, as to conditions: 10 µM unless noted

On to `CN(C)CCCNc1c2ccccc2nc2c1oc1ccc(Cl)cc12`, for which the growth with BT-549 breast is 57.9%; in the assay with MDA-MB-435 melanoma, 33.5%; in the assay with SW-620 colon, 9.93% (active); in the assay on MCF7 breast, -25.7% (active); in the assay on HCT-116 colon, 22.5%; in the assay with HCC-2998 colon it was -43.7% (active). Further, in the assay with KM12 colon, the growth was 25.5%.
For the molecule `COc1ccc(NC2=CC(=O)C(C)=C(C)C2=O)cc1`, the growth with BT-549 breast is 119%; in the assay on MDA-MB-435 melanoma, 7.8% (active); in the assay on SW-620 colon it was 101%; in the assay with MCF7 breast, 71.9%; in the assay on HCT-116 colon, 80.6%; in the assay on KM12 colon, 101%.
`Cc1ccc2ccc3ccc(C)nc3c2n1.Cc1ccc2ccc3ccc(C)nc3c2n1.Oc1c(Cl)cc(Cl)c2ccc(CN3CCCCC3)nc12.[Ru]`: the growth in the assay on BT-549 breast is -95.8% (active); with MDA-MB-435 melanoma, -90.5% (active); in the assay with SW-620 colon, -40% (active); in the assay with MCF7 breast, -75.1% (active); with HCT-116 colon, -92% (active); in the assay with HCC-2998 colon it was -90.1% (active). Further, the growth in the assay on KM12 colon is -73.9% (active).
In the case of `Cn1cc(-c2cc(N)n3nc(-c4cn(C)c5ccc(F)cc45)cc3n2)c2cc(F)ccc21`, the growth in the assay on BT-549 breast is 77.5%; in the assay on MDA-MB-435 melanoma, 5.54% (active); in the assay with SW-620 colon it was -36.6% (active); with MCF7 breast, 10%; in the assay on HCT-116 colon, -92.8% (active); with HCC-2998 colon, 1.23% (active). Besides, the growth in the assay with KM12 colon is 6.56% (active).
Regarding `Cc1[nH]nc2ncc(C#Cc3cncc(C(=O)Nc4ccc(CN5CCN(C)CC5)c(C(F)(F)F)c4)c3)cc12`, the growth is 64.5% in the assay on BT-549 breast; 13.1% in the assay on MDA-MB-435 melanoma; 4.05% (active) with SW-620 colon; 43.8% in the assay with MCF7 breast; 8.54% (active) with HCT-116 colon; 44.4% with HCC-2998 colon. Besides, the growth with KM12 colon is 8.98% (active).
In the case of `O=C(c1ccc(Cl)cc1)C1[C@H](c2ccc(Cl)cc2)[C@@H](c2ccccc2)NC12C(=O)Nc1ccc(Br)cc12` (some centres not stated), the growth is 61.4% in the assay with BT-549 breast; 34.8% in the assay on MDA-MB-435 melanoma; 36.3% in the assay on SW-620 colon; 15.8% in the assay on MCF7 breast; 13.2% in the assay with HCT-116 colon; 13.3% with HCC-2998 colon. For the same molecule, in the assay on KM12 colon, the growth was 15.3%.
As to `C=CCn1c(SCC(=O)c2ccccc2)nnc1-c1c[nH]c2ccccc12`, the growth with BT-549 breast is 109%; with MDA-MB-435 melanoma it was 105%; in the assay with SW-620 colon it was 96.1%; in the assay on MCF7 breast it was 97.2%; with HCT-116 colon, 97.5%; in the assay on HCC-2998 colon, 111%. Further, in the assay with KM12 colon, the growth is 112%.
Regarding `O=[N+]([O-])c1ccc(O)c2ncccc12`, the growth with BT-549 breast was 61.4%; in the assay on MDA-MB-435 melanoma, 40%; in the assay on SW-620 colon it was 25.7%; in the assay with MCF7 breast, 9.13% (active); in the assay with HCT-116 colon, 21.4%; in the assay on HCC-2998 colon it was 44.5%. Besides, the growth in the assay with KM12 colon was 22.2%.
Take `C/C(=N/NC(N)=S)c1ccc(Nc2nc(SCC(C)C)nc(-c3ccc(F)cc3)c2C#N)cc1`: the growth in the assay on BT-549 breast is 55.8%; in the assay with MDA-MB-435 melanoma, 13.1%; in the assay on SW-620 colon it was 4.45% (active); in the assay on MCF7 breast it was 0.17% (active); with HCT-116 colon, 3.84% (active); with HCC-2998 colon, 34.8%. Moreover, the growth in the assay with KM12 colon is 23.5%.
In the case of `Cc1ccc(/C=C/c2nn3c(-c4ccco4)nnc3s2)cc1C`, the growth with BT-549 breast is 107%; in the assay with MDA-MB-435 melanoma, 99.4%; in the assay with SW-620 colon it was 98.5%; in the assay on MCF7 breast, 82.1%; with HCT-116 colon, 109%; with HCC-2998 colon, 108%. The growth with KM12 colon was 110%.
Take `c1ccc(CNc2ncnc3ccc(-c4cnc5[nH]ncc5c4)cc23)cc1`: the growth is 62.2% in the assay on BT-549 breast; 86.9% with MDA-MB-435 melanoma; 72.9% in the assay on SW-620 colon; 30.3% in the assay with MCF7 breast; 80.1% in the assay with HCT-116 colon; 83.6% with HCC-2998 colon. Further, in the assay with KM12 colon, the growth is 84.9%.
As for `CCOC(=O)c1c(Nc2ccccc2)nn2c(N)c(C#N)c(-c3ccccc3)nc12`, the growth was 95% with BT-549 breast; 75.3% with MDA-MB-435 melanoma; 81.6% with SW-620 colon; 60.1% with MCF7 breast; 78.3% in the assay on HCT-116 colon; 97% in the assay on HCC-2998 colon. The growth in the assay on KM12 colon is 77.7%.
In the case of `Cc1sc2nc(NCc3ccccc3Cl)[nH]c(=O)c2c1C`, the growth was 99.8% in the assay with BT-549 breast; 92.6% in the assay on MDA-MB-435 melanoma; 102% with SW-620 colon; 80.6% in the assay with MCF7 breast; 49.7% with HCT-116 colon; 115% in the assay with HCC-2998 colon. Besides, the growth with KM12 colon was 91%.
Take `CC(C)(C)Nc1nc2c(OCCc3ccccc3)cccn2c1-c1ccc(Cl)cc1`: the growth in the assay on BT-549 breast is 47.7%; in the assay with MDA-MB-435 melanoma, 19.2%; with SW-620 colon, 41%; with MCF7 breast it was 0.0476% (active); with HCT-116 colon, 8.63% (active); in the assay on HCC-2998 colon it was 24.7%. Further, the growth in the assay with KM12 colon was 32.7%.
With `Cc1cccc2sc(/N=C(\N)C(Cl)(Cl)Cl)nc12`, the growth in the assay with BT-549 breast is 117%; in the assay with MDA-MB-435 melanoma it was 103%; in the assay on SW-620 colon it was 103%; in the assay with MCF7 breast it was 85%; with HCT-116 colon, 101%; in the assay with HCC-2998 colon, 111%. The growth in the assay with KM12 colon is 97.5%.
`Cn1cc(-c2cc(N)n3nc(-c4cn(C)c5ccc(Br)cc45)cc3n2)c2cc(Br)ccc21`: the growth is 105% with BT-549 breast; 30.8% in the assay on MDA-MB-435 melanoma; 1.21% (active) in the assay on SW-620 colon; 1.35% (active) with MCF7 breast; 57% in the assay with HCT-116 colon; 82.5% in the assay on HCC-2998 colon. In addition, the growth with KM12 colon was 64.8%.
On to `Cc1nc(-c2cc3ccccc3oc2=O)ccc1C(=O)/C=C/c1ccc(Cl)c(Cl)c1`, for which the growth in the assay on BT-549 breast was 108%; in the assay with MDA-MB-435 melanoma it was 103%; with SW-620 colon it was 101%; with MCF7 breast it was 86.3%; with HCT-116 colon it was 103%; in the assay on HCC-2998 colon, 107%. For the same molecule, the growth in the assay on KM12 colon is 103%.
For `O=C1Nc2cc(Cl)ccc2/C1=C\c1ccc(OCc2ccc([N+](=O)[O-])cc2)cc1`, the growth in the assay with BT-549 breast is 77.5%; in the assay with MDA-MB-435 melanoma, 80.2%; in the assay with SW-620 colon, 76.8%; with MCF7 breast, 61.3%; in the assay on HCT-116 colon, 68.2%; in the assay on HCC-2998 colon it was 82.8%. The growth in the assay with KM12 colon is 64.6%.
Turning to `C=C1CC[C@H]2[C@@](C)(CCC3OC(c4ccc(OCc5cn(C6CC(OC(C)=O)C(OC(C)=O)C(COC(C)=O)O6)nn5)cc4)OC[C@]32C)[C@@H]1/C=C/C1=CCOC1=O` (some centres not stated), the growth in the assay with BT-549 breast is 61.2%; in the assay on MDA-MB-435 melanoma, 85.4%; in the assay with SW-620 colon, 96.1%; with MCF7 breast, 44.4%; in the assay on HCT-116 colon, 48.3%; in the assay on HCC-2998 colon, 100%. In addition, the growth in the assay on KM12 colon was 86.3%.
`Clc1ccc2c(OCCCN3CCOCC3)c3oc4ccccc4c3nc2c1`: the growth with BT-549 breast was 80.1%; in the assay with MDA-MB-435 melanoma, 33.2%; with SW-620 colon it was 19.2%; in the assay on MCF7 breast, 10.4%; with HCT-116 colon, 17.7%; in the assay with HCC-2998 colon it was 46%. For the same molecule, in the assay with KM12 colon, the growth is 33.1%.
For the molecule `O=C(CN1C(=O)/C(=C/c2ccccc2)SC1=S)N1CCOCC1`, the growth in the assay on BT-549 breast was 97.5%; in the assay with MDA-MB-435 melanoma, 96.2%; with SW-620 colon, 87.2%; in the assay with MCF7 breast, 80.8%; with HCT-116 colon, 98.3%; with KM12 colon, 100%.
As for `N#Cc1c(-c2ccc(Cl)cc2)nc(SCc2ccc([N+](=O)[O-])cc2)nc1N1CCNCC1`, the growth was 89.6% in the assay with BT-549 breast; -63.3% (active) in the assay with MDA-MB-435 melanoma; -52.8% (active) in the assay on SW-620 colon; -43.9% (active) with MCF7 breast; -40.1% (active) in the assay with HCC-2998 colon.
As to `CCOC(=O)c1sc(N)c(C(=O)OCC)c1C`, the growth in the assay with BT-549 breast was 59.9%; in the assay with MDA-MB-435 melanoma it was 81.2%; in the assay on SW-620 colon, 71.6%; in the assay with MCF7 breast, 57.9%; in the assay with HCT-116 colon, 52.8%; in the assay on KM12 colon it was 69.1%.
Take `C/C(=N\NC(N)=O)c1c(O)sc(=O)[nH]c1=O`: the growth in the assay on BT-549 breast was 95.3%; in the assay with MDA-MB-435 melanoma it was 104%; in the assay on SW-620 colon, 97.5%; in the assay on MCF7 breast it was 93.4%; with HCT-116 colon, 91%; in the assay with KM12 colon, 100%.

Source of the values: PubChem BioAssay (NCI).
